Results reported in paper PMC5540273 (PLoS ONE, 2017).

System: EPHA8
Conditions: concentration: 1 μM,replicates: in singlicate; n = 1
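Also: KINOMEscan kinase panel screen.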

How did the “%Inh” value turn out when `CNC(=O)c1ccccc1Nc1nc(Nc2cccc(CS(C)(=O)=O)c2)ncc1C.O=CO` [GSK1520489] was run?
The value was 96.2%.

For `O=C(Nc1n[nH]c2cc(-c3ccco3)ccc12)C1CC1` [SB-737447], which “%Inh” value is on record?
Its value is 0%.

For `CSc1nccc(-c2c(-c3ccc(F)cc3)ncn2CCCN2CCOCC2)n1.Cl` [SB-217146], which “%Inh” value is on record?
The value was 0%.

For `COc1cccc(CNC(=O)NC2CCN(c3ccnc(Nc4cc(OC)c(OC)c(OC)c4)n3)C2)c1` (centres unmarked) [GSK1379765], which “%Inh” value is on record?
Its value is 13%.

Which “%Inh” value does the source give for `Cn1cc(-c2cccc3c(N)c(C(N)=O)nnc23)cn1` here?
Its value is 13%.

With `Cc1ccc(Nc2ccnc(Nc3ccc4c(c3)CS(=O)(=O)C4)n2)cc1O.Cl` [GW579362] as the molecule, how does the “%Inh” value read?
Its value is 85%.

`CC(C(=O)NC1CCN(c2ccnc(Nc3ccc(F)cc3)n2)C1)c1ccc(Cl)cc1` (centres unmarked) [GSK1379713] was tested. Which “%Inh” value did it give?
Its value is 14%.

For `COc1cc2c(Nc3ccc(NC(=O)c4ccccc4)cc3)ncnc2cc1OCCCN1CCOCC1` [GSK301329], which “%Inh” value is on record?
Its value is 12%.

`N#Cc1cccc(C(=O)NC2CCN(c3ccnc(Nc4ccc(F)cc4)n3)C2)c1` (centres unmarked) [GSK1379708] was tested. Which “%Inh” value did it give?
The value was 0%.

`CN1CCN(CCCNc2nccc(-c3c(-c4ccc(F)cc4)nn4cc(C(N)=O)ccc34)n2)CC1` [GW622475] was tested. Which “%Inh” value did it give?
Its value is 26%.

With `O=C(Nc1cccc(C(F)(F)F)c1)c1cccc(Oc2ccc3nccn3n2)c1` as the molecule, how does the “%Inh” value read?
The value was 27%.

Which “%Inh” value does the source give for `COC(=O)Nc1nc2cc(Oc3ccc(NC(=O)Nc4cc(C(F)(F)F)ccc4Cl)cc3)ccc2[nH]1.Cl` [GW697465] here?
The value was 99.7%.

`Cn1ccc2ncnc(Oc3ccc(NC(=O)Nc4ccnc(C(F)(F)F)c4)c(Cl)c3)c21` was tested. Which “%Inh” value did it give?
Its value is 14%.

`Cc1cccc2c(-c3ccncc3)c(-c3ccc(F)cc3)nn12.Cl` [GW461487] was tested. Which “%Inh” value did it give?
The value was 16%.

Which “%Inh” value does the source give for `COc1cccc(C2=C(Nc3cccc(Cl)c3)C(=O)NC2=O)c1` [SB-341556] here?
The value was 20%.

Which “%Inh” value does the source give for `OCCn1cc(-c2cnc3nnn(Cc4ccc5ncccc5c4)c3n2)cn1` here?
Its value is 0%.

For `CC(=O)c1c(-c2ccncc2)[nH]c(-c2ccncc2)c1C` [GW493036], which “%Inh” value is on record?
The value was 6%.

Which “%Inh” value does the source give for `Cn1ccc2ncnc(Oc3ccc(NC(=O)Nc4cncc(C(F)(F)F)c4)c(Cl)c3)c21` here?
Its value is 95.4%.

`O=c1[nH]cc(-c2ccc(O)cc2)c2sc(-c3ccncc3)cc12` [GSK1033723] was tested. Which “%Inh” value did it give?
Its value is 2%.

With `COC(=O)c1cccc(NC(=O)NC2CCN(c3ccnc(NCc4ccc(F)cc4)n3)CC2)c1` [GSK1379860] as the molecule, how does the “%Inh” value read?
The value was 19%.

For `Cn1ccc2ncnc(Oc3ccc(NC(=O)Nc4cccc(C(F)(F)F)c4)c(F)c3)c21`, which “%Inh” value is on record?
Its value is 98.8%.

With `Cl.c1ccc(Oc2ccc(Nc3ccnc4cc(-c5ccc(CN6CCNCC6)o5)ccc34)cc2)nc1` [GW567142] as the molecule, how does the “%Inh” value read?
Its value is 10%.

For `CS(=O)(=O)c1cccc(CNc2nc(Nc3ccc4c(c3)[C@@H]3C[C@@H]4CNC3=O)ncc2C(F)(F)F)c1`, which “%Inh” value is on record?
Its value is 0%.

With `C[C@@H](Oc1cc(-n2cnc3ccc(-c4ccncc4)cc32)sc1C(N)=O)c1ccccc1Cl` [GSK483724] as the molecule, how does the “%Inh” value read?
The value was 23%.

For `CCOC(=O)N1CCC(n2cnc(-c3ccc(F)cc3)c2-c2ccnc(N)n2)CC1` [SB-219952], which “%Inh” value is on record?
Its value is 0%.

`Cn1ccc2ncnc(Oc3ccc(NC(=O)Nc4cc(C(C)(C)C)on4)c(Cl)c3)c21` was tested. Which “%Inh” value did it give?
Its value is 98.9%.

Which “%Inh” value does the source give for `Cc1n[nH]c2cc(Nc3ccnc(Nc4cccc(CN5CCOCC5)c4)n3)ccc12` [GW682569] here?
The value was 9%.

`NC(=O)c1ccc(-c2cc3ncnc(SCC(=O)O)c3s2)cc1` was tested. Which “%Inh” value did it give?
Its value is 0%.

Which “%Inh” value does the source give for `Cc1ccc(CC(=O)N2CCc3cc(-c4cn(C)c5ncnc(N)c45)ccc32)cc1` [GSK2634758] here?
The value was 13%.

Which “%Inh” value does the source give for `COc1ccc(Nc2nccc(N3CCC(NC(=O)c4cccc(C#N)c4)C3)n2)cc1` (centres unmarked) [GSK1379730] here?
Its value is 18%.

For `Cn1ccc2ncnc(Oc3ccc(NC(=O)Nc4cccc(C(F)(F)F)c4)c(Cl)c3)c21`, which “%Inh” value is on record?
Its value is 99.5%.

With `O=C(Nc1ccccc1)c1cccc(Oc2ccc3nccn3n2)c1` as the molecule, how does the “%Inh” value read?
Its value is 1%.

`Cn1ccc2ncnc(Oc3ccc(NC(=O)Nc4cnn(C(C)(C)C)c4)c(Cl)c3)c21` was tested. Which “%Inh” value did it give?
The value was 41%.

How did the “%Inh” value turn out when `CCn1c(-c2nonc2N)nc2cncc(CNC3CCNCC3)c21.Cl` [SB-747651] was run?
Its value is 0%.

With `COc1cc2nccc(Nc3ccc(Oc4ccccc4)cc3)c2cc1OC.Cl` [GI261656] as the molecule, how does the “%Inh” value read?
Its value is 0%.

`Cl.Cl.NC[C@H](CC1CCCCC1)NC(=O)c1ccc(-c2ccnc3[nH]ccc23)s1` [GSK1581428] was tested. Which “%Inh” value did it give?
The value was 36%.

Which “%Inh” value does the source give for `Cc1cccc(-c2nc(Nc3ccncc3)c3sccc3n2)n1` [GW869641] here?
Its value is 2%.

System: EPHB1
Conditions: concentration: 1 μM,replicates: in singlicate; n = 1

`CNC(=O)c1ccccc1Nc1nc(Nc2cccc(CS(C)(=O)=O)c2)ncc1C.O=CO` [GSK1520489] was tested. Which “%Inh” value did it give?
Its value is 99.9%.

With `O=C(Nc1n[nH]c2cc(-c3ccco3)ccc12)C1CC1` [SB-737447] as the molecule, how does the “%Inh” value read?
Its value is 0%.

Which “%Inh” value does the source give for `CSc1nccc(-c2c(-c3ccc(F)cc3)ncn2CCCN2CCOCC2)n1.Cl` [SB-217146] here?
The value was 11%.

With `COc1cccc(CNC(=O)NC2CCN(c3ccnc(Nc4cc(OC)c(OC)c(OC)c4)n3)C2)c1` (centres unmarked) [GSK1379765] as the molecule, how does the “%Inh” value read?
Its value is 13%.

How did the “%Inh” value turn out when `Cn1cc(-c2cccc3c(N)c(C(N)=O)nnc23)cn1` was run?
Its value is 4%.

For `Cc1ccc(Nc2ccnc(Nc3ccc4c(c3)CS(=O)(=O)C4)n2)cc1O.Cl` [GW579362], which “%Inh” value is on record?
Its value is 78%.

For `CC(C(=O)NC1CCN(c2ccnc(Nc3ccc(F)cc3)n2)C1)c1ccc(Cl)cc1` (centres unmarked) [GSK1379713], which “%Inh” value is on record?
The value was 10%.

With `COc1cc2c(Nc3ccc(NC(=O)c4ccccc4)cc3)ncnc2cc1OCCCN1CCOCC1` [GSK301329] as the molecule, how does the “%Inh” value read?
Its value is 20%.

Which “%Inh” value does the source give for `N#Cc1cccc(C(=O)NC2CCN(c3ccnc(Nc4ccc(F)cc4)n3)C2)c1` (centres unmarked) [GSK1379708] here?
Its value is 9%.

For `CN1CCN(CCCNc2nccc(-c3c(-c4ccc(F)cc4)nn4cc(C(N)=O)ccc34)n2)CC1` [GW622475], which “%Inh” value is on record?
The value was 35%.

For `O=C(Nc1cccc(C(F)(F)F)c1)c1cccc(Oc2ccc3nccn3n2)c1`, which “%Inh” value is on record?
Its value is 20%.

How did the “%Inh” value turn out when `COC(=O)Nc1nc2cc(Oc3ccc(NC(=O)Nc4cc(C(F)(F)F)ccc4Cl)cc3)ccc2[nH]1.Cl` [GW697465] was run?
Its value is 62%.

Which “%Inh” value does the source give for `Cn1ccc2ncnc(Oc3ccc(NC(=O)Nc4ccnc(C(F)(F)F)c4)c(Cl)c3)c21` here?
The value was 5%.

How did the “%Inh” value turn out when `Cc1cccc2c(-c3ccncc3)c(-c3ccc(F)cc3)nn12.Cl` [GW461487] was run?
The value was 5%.

Which “%Inh” value does the source give for `COc1cccc(C2=C(Nc3cccc(Cl)c3)C(=O)NC2=O)c1` [SB-341556] here?
Its value is 0%.

`OCCn1cc(-c2cnc3nnn(Cc4ccc5ncccc5c4)c3n2)cn1` was tested. Which “%Inh” value did it give?
The value was 0%.

`CC(=O)c1c(-c2ccncc2)[nH]c(-c2ccncc2)c1C` [GW493036] was tested. Which “%Inh” value did it give?
Its value is 12%.

Which “%Inh” value does the source give for `Cn1ccc2ncnc(Oc3ccc(NC(=O)Nc4cncc(C(F)(F)F)c4)c(Cl)c3)c21` here?
The value was 45%.

Which “%Inh” value does the source give for `O=c1[nH]cc(-c2ccc(O)cc2)c2sc(-c3ccncc3)cc12` [GSK1033723] here?
The value was 0%.

Which “%Inh” value does the source give for `COC(=O)c1cccc(NC(=O)NC2CCN(c3ccnc(NCc4ccc(F)cc4)n3)CC2)c1` [GSK1379860] here?
The value was 14%.

`Cn1ccc2ncnc(Oc3ccc(NC(=O)Nc4cccc(C(F)(F)F)c4)c(F)c3)c21` was tested. Which “%Inh” value did it give?
The value was 80%.

How did the “%Inh” value turn out when `Cl.c1ccc(Oc2ccc(Nc3ccnc4cc(-c5ccc(CN6CCNCC6)o5)ccc34)cc2)nc1` [GW567142] was run?
Its value is 0%.

With `CS(=O)(=O)c1cccc(CNc2nc(Nc3ccc4c(c3)[C@@H]3C[C@@H]4CNC3=O)ncc2C(F)(F)F)c1` as the molecule, how does the “%Inh” value read?
The value was 40%.

`C[C@@H](Oc1cc(-n2cnc3ccc(-c4ccncc4)cc32)sc1C(N)=O)c1ccccc1Cl` [GSK483724] was tested. Which “%Inh” value did it give?
The value was 26%.

`CCOC(=O)N1CCC(n2cnc(-c3ccc(F)cc3)c2-c2ccnc(N)n2)CC1` [SB-219952] was tested. Which “%Inh” value did it give?
The value was 0%.

`Cn1ccc2ncnc(Oc3ccc(NC(=O)Nc4cc(C(C)(C)C)on4)c(Cl)c3)c21` was tested. Which “%Inh” value did it give?
The value was 65%.

Which “%Inh” value does the source give for `Cc1n[nH]c2cc(Nc3ccnc(Nc4cccc(CN5CCOCC5)c4)n3)ccc12` [GW682569] here?
Its value is 19%.

For `NC(=O)c1ccc(-c2cc3ncnc(SCC(=O)O)c3s2)cc1`, which “%Inh” value is on record?
Its value is 0%.

Which “%Inh” value does the source give for `Cc1ccc(CC(=O)N2CCc3cc(-c4cn(C)c5ncnc(N)c45)ccc32)cc1` [GSK2634758] here?
The value was 7%.

Which “%Inh” value does the source give for `COc1ccc(Nc2nccc(N3CCC(NC(=O)c4cccc(C#N)c4)C3)n2)cc1` (centres unmarked) [GSK1379730] here?
Its value is 0%.

Which “%Inh” value does the source give for `Cn1ccc2ncnc(Oc3ccc(NC(=O)Nc4cccc(C(F)(F)F)c4)c(Cl)c3)c21` here?
The value was 70%.

For `O=C(Nc1ccccc1)c1cccc(Oc2ccc3nccn3n2)c1`, which “%Inh” value is on record?
Its value is 13%.

How did the “%Inh” value turn out when `Cn1ccc2ncnc(Oc3ccc(NC(=O)Nc4cnn(C(C)(C)C)c4)c(Cl)c3)c21` was run?
The value was 15%.

Which “%Inh” value does the source give for `CCn1c(-c2nonc2N)nc2cncc(CNC3CCNCC3)c21.Cl` [SB-747651] here?
The value was 12%.

Which “%Inh” value does the source give for `COc1cc2nccc(Nc3ccc(Oc4ccccc4)cc3)c2cc1OC.Cl` [GI261656] here?
Its value is 9%.

For `Cl.Cl.NC[C@H](CC1CCCCC1)NC(=O)c1ccc(-c2ccnc3[nH]ccc23)s1` [GSK1581428], which “%Inh” value is on record?
The value was 6%.

With `Cc1cccc(-c2nc(Nc3ccncc3)c3sccc3n2)n1` [GW869641] as the molecule, how does the “%Inh” value read?
Its value is 15%.
